# Laboratory results reported in PubChem BioAssay AID686978 (National Center for Advancing Translational Sciences (NCATS), 2013).
# Out of some 420,000 compounds screened, about 64,000 (15%) were called active. Inconclusive results (about 27%) are left out. These entries were drawn from the full list. A number with no mark means an inactive call. The call rests on the fitted dose curve; in most records, active means well fitted inhibition curve with a large enough effect; inconclusive means small, poorly fitted or top-dose-only effect; inactive means flat fitted curve, though single readings scatter.
# Experiment: qHTS for Inhibitors of human tyrosyl-DNA phosphodiesterase 1 (TDP1): qHTS in cells in absence of CPT; further: nearly all actives have a fitted effect of over 55% in size
# Details: DT40 Tdp1-/- hTDP1 cells, no CPT, ATP luminescence, 48 h; activity change, negative = growth inhibition: at 46.2 µM (top of the series)
# Outline: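 No-CPT arm: Tdp1-/-;hTDP1 DT40 cells (400/well) plus compounds, incubated ≥48 hr at 37 °C. Readout CellTiter-Glo luminescence.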
# On the % scale 0 is the no-effect control and ±100 the full control effect; potency means the concentration at half of the fitted maximal effect.
SMILES,Potency,"activity change, negative = growth inhibition [%]"
COc1ccc(N2CCN(Cc3nc4c(c(=O)[nH]c(=O)n4C)n3Cc3ccc(Cl)cc3)CC2)cc1,,-9.95
Cc1ccccc1CN1CCN(CC(=O)NCc2ccccn2)C1=O,,0.195
CO[C@H]1[C@@H]2C=CO[C@@H](O[C@H]3O[C@@H](CO)[C@H](O)[C@@H](O)[C@@H]3O)[C@@H]2[C@@]2(CO)O[C@@H]12,,-8.69
O=C(CC1Sc2ccccc2NC1=O)NNc1ccc(Cl)c(Cl)c1 (centres undefined),11.6 µM (active),
C[C@H]1CC[C@]2(O[C@@H](CCO)C[C@@H](O)[C@@H]2O)O1,,-14.8
Cc1ccc(S(=O)(=O)N2CC(C)N(S(C)(=O)=O)C2)cc1 (centres undefined),,-1.31
COc1ccc(NC(=O)COC(=O)C2COc3ccccc3O2)cc1 (centres undefined),,13.6
CCOC(=O)C1CCCN(C(=O)c2cccc3ccccc23)CC1 (centres undefined),,-29.7
CCn1cc(C(=O)NCCO)c(=O)c2cc(F)c(N3CCN(C)CC3)cc21,,2.98
O=C(c1ccc2c(c1)OCO2)N1CCOCC1,,0.596
O=C(CSc1n[nH]c(-c2cccnc2)n1)Nc1ccc(Cl)cc1,,-10.4
CCC1=C(OC(=O)N(CC)CC)N2C(=O)OC(=NCC3CC3)[C@]2(C)[C@H]2C1=CC[C@H]1C(=O)N(CC(=O)OC)C(=O)[C@H]12,,-5.13
COc1ccc(CC(=O)n2nc(-c3cccnc3)nc2N)cc1,,1.94
CCOc1ccc(OCc2ccc(C(=O)N(C)c3ccccc3)o2)cc1,14.6 µM (active),
CC1(c2ccc(Cl)cc2Cl)NC(=O)N(CC(=O)Nc2cccnc2Cl)C1=O (centres undefined),,-11
O=C(COC(=O)c1ccccc1)c1ccc2c(c1)OCCO2,,-6.69
CC(C)NC(=O)c1ccc(Sc2ccccc2)c([N+](=O)[O-])c1,,-5.56
CSc1ncccc1C(=O)Nc1ccc2c(c1)OCO2,inactive,
CC1CN(C2CCN(C(=O)COc3ccccc3)CC2)CC(C)O1 (centres undefined),,-11.5
Cn1cnc(C(F)(F)F)c1-c1ccc([N+](=O)[O-])cc1,,-21.8
S=C(Nc1ccc(Br)cc1)NC1CCN(Cc2ccccc2)CC1,23.1 µM (active),
Cc1cccc(C)c1NC(=O)CS(=O)CC(=O)N1CCN(c2ccccc2)CC1 (centres undefined),,-24.6
Cc1ccc(NC(=O)CCC(=O)c2ccc(Br)cc2)cc1,,8.36
Cc1cc(C)cc(NS(=O)(=O)c2ccc(-c3cc(C)no3)s2)c1,2.59 µM (active),
COc1ccc(OC)c(-n2c(-c3ccn[nH]3)n[nH]c2=S)c1,,-17.3
O=S(=O)(N1CCOCC1)N1CCN(c2ccccc2F)CC1,,-6.21
Cc1c(C=O)c2ccccc2n1CC(=O)O,,10.6

SMILES,Potency,"activity change, negative = growth inhibition [%]"
COc1ccc(-n2c(C)cc(C(=O)CSc3nnc(-c4cccs4)o3)c2C)cc1,16.4 µM (active),
Cc1ccccc1NC(=O)C1CCCN(C(=O)NCc2ccccc2)C1 (centres undefined),,-7.54
COc1ccc(/C=N/OCc2ccccc2C#N)c(OC)c1,,-22.7
CN(C)C(=O)c1nc2ccc(Cl)cn2c1CN1CCN(c2ncccn2)CC1,,-20.4
CCn1cc(C(=O)NCC2CCCO2)c(=O)c2cc(S(=O)(=O)N3CCCCC3)ccc21 (centres undefined),,-23
CC(C)(C)SCCNC(=O)c1cccc([N+](=O)[O-])c1,,-20.7
Oc1ccc(-c2cccc(-c3ccc(O)cc3)c2)cc1,,6.67
COc1cccc(C(C(=O)NC2CCCC2)N(C(=O)c2ccco2)c2cccc(C(C)=O)c2)c1OC (centres undefined),,-19.3
COc1ccccc1-c1nn(Cc2ccccc2)cc1C(=O)N1CCN(c2ncccn2)CC1,16.4 µM (active),
O=C(OCC(=O)N1CCCCC1)c1ccc(OC(F)(F)F)cc1,,-11.7
CCc1ccc(CNC(=O)c2cc3c(=O)n(CC)c4ccccc4c3s2)cc1,29.1 µM (active),
Cc1sc2ncnc(N3CCC(C(=O)NNC(=O)c4ccc(F)cc4)CC3)c2c1C,16.4 µM (active),
CC1CCN(C(=O)/C(=C\c2ccccc2)NC(=O)c2ccccc2)CC1,,-22.2
CCOc1ncccc1C(=O)NCCc1ccc(OC)cc1,20.6 µM (active),
Cc1ccc(-c2nc3c(cnn3-c3ccccc3)c(=O)o2)cc1,,-13.9
O=C1c2ccccc2C(=O)N1Cc1cc(-c2ccccc2Cl)no1,,-2.31
N[C@H]1CN(c2c(F)cc3c(=O)c(C(=O)O)cn(C4C[C@H]4F)c3c2Cl)CC12CC2 (some centres undefined),,-27.3
CCCCC(CCC(=O)Nc1ccc(C(=O)OCC)cc1)C(=O)O (centres undefined),,-4.15
O=C(CSc1ccc(C(F)(F)F)cc1[N+](=O)[O-])NCCOc1ccccc1,,-16.7
COc1ccc(/C=C2/CCCc3ccccc3C2=O)cc1,5.8 µM (active),
CCOC(=O)C1(Cc2ccc(O)cc2)NC(c2ccccc2F)C2C(=O)N(C)C(=O)C21 (centres undefined),20.6 µM (active),
O=C(O)c1ccccc1NC(=O)c1ccccc1-c1ccccc1C(=O)O,,11.1
Cc1occc1C(=O)Nc1nnc(-c2ccncc2)s1,,1.48
COc1ccc(CN2CN(C(C)C)CSC2=S)cc1,3.26 µM (active),
CC1=CC=CN2C1=NC(=O)CC2(C)C(=O)N(CC(=O)NC1CCCC1)c1ccccc1C (centres undefined),,23.1
CCN(CC(=O)NC(C)C)C(=O)CCNC(=O)c1ccc(Cl)cc1,,-22.4
CCOc1ccccc1NC(=O)c1cccnc1,,8.78
